PubChem BioAssay (NCATS)
Inconclusive results are not listed. A call without a number means that no potency is given here. The source made the active and inactive calls. The call rests on the fitted dose curve; in most records, active means well fitted curve in the direction sought with a large enough effect; inconclusive means small, poorly fitted or top-dose-only effect, or another doubt; inactive means no such curve, though single readings can be large; an effect the other way counts as inactive or inconclusive.

Key:
[1] = molecular target: Aldehyde dehydrogenase, mitochondrial (Homo sapiens) (UniProt P05091); assay: qHTS for Inhibitors of the Aldehyde Dehydrogenase Family (ALDH2) Primary screen (AID 2061308); conditions: ALDH2 enzyme inhibition qHTS, 1536-well; series mostly up to 56 µM; further: nearly all actives have a fitted effect of over 55% in size
[2] = molecular target: Retinaldehyde dehydrogenase 3 (Homo sapiens) (UniProt P47895); assay: qHTS for Inhibitors of the Aldehyde Dehydrogenase Family (ALDH1A3) Primary screen (AID 2061315); conditions: ALDH inhibition qHTS; series mostly up to 56 µM

## Cc1ccc(S(=O)(=O)Nc2cc([N+](=O)[O-])ccc2C(=O)Nc2nc(-c3ccccc3)cs2)cc1
[1]
  Potency: inactive
[2]
  Potency: inactive

## COc1ccc2nc(-c3ccccc3OC)sc2c1
[1]
  Potency: inactive
[2]
  Potency: inactive

## O=C(Nc1ccc2sccc2c1)Nc1nnc(-c2ccncc2)s1
[1]
  Potency: inactive
[2]
  Potency: inactive

## Cc1cnc(-c2ccccc2C(C)C)nc1NCc1ccc(-c2ccnc(C(F)(F)F)c2)cc1
[1]
  Potency: inactive
[2]
  Potency: inactive

## c1coc(-c2ccc3ncnc(NCc4cccs4)c3c2)c1
[1]
  Potency: inactive
[2]
  Potency: inactive

## Cn1c2cc(Br)sc2c2cnn(Cc3ccc(F)cc3F)c(=O)c21
[1]
  Potency: inactive
[2]
  Potency: inactive

## Cc1cc2c(s1)c1cnn(Cc3ccc(-c4ccccc4)cc3)c(=O)c1n2C
[1]
  Potency: inactive
[2]
  Potency: inactive

## Cc1ccc(NC(=O)c2cnn3c(C)cc(C)nc23)c(C)c1
[1]
  Potency: inactive
[2]
  Potency: inactive

## O=C1CCCC2=C1C(c1cccc(C(F)(F)F)c1)N=C(Nc1nc3ccccc3o1)N2 (stereo not drawn)
[1]
  Potency: inactive
[2]
  Potency: inactive

## CN(C)C(=O)c1cccc(-c2csc(N3CCC(C(N)=O)CC3)n2)c1
[1]
  Potency: inactive
[2]
  Potency: inactive

## COc1ccc(-c2ccc(Nc3nc(-c4ccncc4)nc4ccccc34)cc2F)cc1F
[1]
  Potency: inactive
[2]
  Potency: inactive

## Cc1cc(C)nc(NC(=S)N2CCN(c3cc(Br)cc(C(F)(F)F)c3)CC2)c1
[1]
  Potency: inactive
[2]
  Potency: inactive

## Cc1cc(NS(=O)(=O)c2ccc(NC(=O)Cc3ccc(C)c(C)c3)cc2)no1
[1]
  Potency: inactive
[2]
  Potency: inactive

## O=C(Nc1cc(F)cc(F)c1)Nc1nnc(-c2ccncc2)s1
[1]
  Potency: inactive
[2]
  Potency: inactive

## COc1cc(F)c(S(=O)(=O)N2CCN(S(=O)(=O)c3ccco3)CC2)c(F)c1
[1]
  Potency: inactive
[2]
  Potency: inactive

## Cc1nc(NCc2ccc(-c3ccnc(C(F)(F)F)c3)cc2)c2ccccc2n1
[1]
  Potency: inactive
[2]
  Potency: inactive

## COc1cccc(Cn2ncc3c4sc(Br)cc4n(C)c3c2=O)c1
[1]
  Potency: inactive
[2]
  Potency: inactive

## Cc1ccc(-c2cc(C(=O)NCC[S+](=O)([O-])O)c3ccccc3n2)cc1C
[1]
  Potency: inactive
[2]
  Potency: inactive

## O=S(=O)(c1ccc2c(c1)OCCO2)N1CCN(S(=O)(=O)c2c(F)cc(F)cc2F)CC1
[1]
  Potency: inactive
[2]
  Potency: inactive

## Cn1nnnc1Sc1ncnc2scc(-c3ccc(C(=O)OC(C)(C)C)cc3)c12
[1]
  Potency: inactive
[2]
  Potency: inactive

## COc1cccc(C2c3c(ncn(-c4ccc(C#N)cc4)c3=N)Oc3ccc4ccccc4c32)c1 (stereo not drawn)
[1]
  Potency: inactive
[2]
  Potency: inactive

## C/C=C(\C)C(=O)O[C@H]1C=C(CO)C(=O)[C@H](OC(C)=O)[C@H]1C(C)C
[1]
  Potency: inactive
[2]
  Potency: inactive

## Cc1ccc(C2=NN(CC(=O)NCCc3ccccc3)C(=O)C2)cc1
[1]
  Potency: inactive
[2]
  Potency: inactive

## Fc1cc(Nc2nc(-c3ccncc3)nc3ccccc23)ccc1-c1cccc(C(F)(F)F)c1
[1]
  Potency: inactive
[2]
  Potency: inactive

## CCCN1CCN(c2cccc(Nc3nn4c(=O)c5ccccc5nc4s3)c2)CC1
[1]
  Potency: inactive
[2]
  Potency: inactive

## Cn1ccc2cc(-c3ccc4ncnc(NCc5cccs5)c4c3)ccc21
[1]
  Potency: inactive
[2]
  Potency: inactive

## O=C1CCc2cc(S(=O)(=O)Nc3ccccc3Cl)ccc2N1
[1]
  Potency: inactive
[2]
  Potency: inactive

## CC(=O)c1ccccc1-c1csc2ncnc(Sc3nnnn3C)c12
[1]
  Potency: inactive
[2]
  Potency: inactive

## Cc1ccc(NS(=O)(=O)c2cc3c(cc2F)NC(=O)CC3)cc1Cl
[1]
  Potency: inactive
[2]
  Potency: inactive

## CN(C)c1cccc(-c2nc(N3CCC(C(N)=O)CC3)ncc2F)c1
[1]
  Potency: inactive
[2]
  Potency: inactive

## Cc1ccc(OCCn2c(CCNC(=O)c3cccc(Br)c3)nc3ccccc32)cc1
[1]
  Potency: inactive
[2]
  Potency: inactive

## O=C1CCCC2=C1C(c1[nH]ncc1Cl)NC(=NCc1cccnc1)N2 (stereo not drawn)
[1]
  Potency: inactive
[2]
  Potency: inactive

## Cc1ccc(-c2ccc(=O)n(CC(=O)N(C3CCCCC3)C3CC3)n2)cc1
[1]
  Potency: inactive
[2]
  Potency: inactive

## Cc1cc(C)cc(Cn2ncc3c4sc(C)cc4n(C)c3c2=O)c1
[1]
  Potency: inactive
[2]
  Potency: inactive

## CN(C)c1ccc(-c2ccc(=O)n(CC(=O)NCCc3ccccc3)n2)cc1
[1]
  Potency: inactive
[2]
  Potency: inactive

## CC(C)c1ccc(NC(=O)c2cccs2)c(-c2nc3ccccc3[nH]c2=O)c1
[1]
  Potency: inactive
[2]
  Potency: inactive

## Cn1c2cc(C(=O)O)sc2c2cnn(Cc3ccccc3F)c(=O)c21
[1]
  Potency: inactive
[2]
  Potency: inactive

## Cc1ccc(NS(=O)(=O)c2ccc(C(=O)Nc3nc(-c4ccccc4)cs3)cc2)cc1
[1]
  Potency: inactive
[2]
  Potency: inactive

## CCCn1c(-c2ccc(F)cc2)nc2c(NC3CC4CCC(C3)N4C)nc(C)nc21 (stereo not drawn)
[1]
  Potency: inactive
[2]
  Potency: inactive
